What all share (assay type): functional
For assay [1], the system named is Plasmodium falciparum. As to the kind of experiment: GSK_TCMDC: Inhibition of Plasmodium falciparum 3D7 in whole red blood cells, using parasite LDH activity as an index of growth. Test compounds present at 2uM.
In assay [2] the test system is Plasmodium falciparum. The assay is described as follows: GSK_TCMDC: Inhibition of Plasmodium falciparum Dd2 in whole red blood cells, using parasite LDH activity as an index of growth. Test compounds present at 2uM.
In another assay the test system is HepG2. As to the kind of experiment: GSK_TCMDC: Percent inhibition of human HepG2 cell line. Test compounds present at 10uM.

In general, Inhibition refers to the drop in the measured response relative to a control, in per cent.

In the case of `Br.CCCCCCCn1c2c(c(=N)c3c1CCC3)CCCC2`, the Inhibition worked out at 98% with Plasmodium falciparum [1], 98% with Plasmodium falciparum [2] and 46% in the assay with HepG2.
As to `CCn1ncc2c(N3CCCC3=O)cc(C(=O)N[C@@H](Cc3ccccc3)[C@H](O)CNC(C)(C)c3cccc(C(F)(F)F)c3)cc21`, the values for the Inhibition with Plasmodium falciparum [1], in the assay on Plasmodium falciparum [2] and with HepG2 were 98%, 99% and 10%, respectively.
Regarding `CCc1cc2c3c(N)nc(N)nc3ccc2n1C(CC)CC`, the Inhibition with Plasmodium falciparum [1] amounted to 96%; in the assay with Plasmodium falciparum [2] it was 12%; in the assay with HepG2, 71%.
Taken in the same sequence, the figures for `CCCC(=O)Nc1ccc(OCCCN(Cc2ccccc2OC(F)(F)F)c2ccc(C#N)c(C(F)(F)F)c2)cc1` were 94%, 95% and 0%.
With `CCc1ccc(NC(=O)c2cccc(CN3CCCN(CC4CCCCC4)CC3)c2)cc1.O=C(O)C(F)(F)F`, the Inhibition was determined as 85% with Plasmodium falciparum [1], 41% in the assay with Plasmodium falciparum [2] and 62% with HepG2.
For the molecule `Cc1cccc2nc(-c3ccc(-c4cccc(CNC(C)C)c4)s3)[nH]c12.O=C(O)C(F)(F)F`, the Inhibition in the assay with Plasmodium falciparum [1] is reported as 100%; in the assay with Plasmodium falciparum [2] it was 97%; in the assay on HepG2, 12%.
For `O=C(NCc1cccc(F)c1)Nc1ccc(-c2cccc(-c3nc4cc(F)ccc4[nH]3)c2)cc1`, the Inhibition was 88% in the assay on Plasmodium falciparum [1], 2% in the assay with Plasmodium falciparum [2] and 31% in the assay with HepG2.
The corresponding values for `Cc1ccccc1C1CCN(C2CCC(NC(=O)c3ccc(-c4cccc(C(F)(F)F)c4)o3)CC2)CC1` (centres undefined) are 99%, 100% and 56%.
For `COc1cc(C(=O)N2CCOC(CCN3CCC(c4ccc(Cl)cc4)CC3)(c3ccc(Cl)c(Cl)c3)C2)cc(OC)c1OC` (centres undefined), the Inhibition with Plasmodium falciparum [1] was 91%; with Plasmodium falciparum [2], 80%; in the assay with HepG2 it was 44%.
With `O=C(O)C(F)(F)F.c1cc(CN2CCC(CCN3CCCCC3)CC2)cc(-c2cccc(-c3nc4ccccc4[nH]3)c2)c1`, the Inhibition is recorded as 100% with Plasmodium falciparum [1], 100% in the assay on Plasmodium falciparum [2] and 95% in the assay with HepG2.
As to `CCCCCCCN1CC[C@@H](CCC(O)c2ccnc3ccc(OC)cc23)[C@@H](CC)C1` (some centres undefined), the Inhibition stood at 97% in the assay on Plasmodium falciparum [1], 93% in the assay on Plasmodium falciparum [2] and 34% in the assay on HepG2.
For `CC1(C)N=C(N)N=C(Nc2ccc(F)c(F)c2)N1.Cl`, the Inhibition worked out at 91% in the assay with Plasmodium falciparum [1], 1% in the assay with Plasmodium falciparum [2] and 59% in the assay with HepG2.
`O=C1SC(=Cc2ccc(O)c(O)c2)C(=O)N1c1ccccc1`: the Inhibition amounted to 91% in the assay on Plasmodium falciparum [1], 17% with Plasmodium falciparum [2] and 12% with HepG2.
For `O=C(Nc1cccc(C(F)(F)F)c1)c1cccc(S(=O)(=O)NCC2CCCN2CC2CCCCC2)c1.O=C(O)C(F)(F)F` (centres undefined), the values for the Inhibition in the assay with Plasmodium falciparum [1], in the assay on Plasmodium falciparum [2] and in the assay on HepG2 were 97%, 2% and 6%, respectively.
The corresponding values for `COc1ccc2nccc([C@@H](O)CN3CCC(NC/C=C/c4cccnc4)CC3)c2c1.CS(=O)(=O)O` are 100%, 19% and 0%.
Consider `Cc1cccc(-c2cccc3c(NC(=O)N4CCc5cc6nccc(N7CCN8CCC[C@H]8C7)c6cc54)cccc23)n1.Cl`, for which the Inhibition in the assay with Plasmodium falciparum [1] was 94%; in the assay with Plasmodium falciparum [2], 68%; in the assay with HepG2, 14%.
As for `COc1ccc(NC(=O)c2ccc3cc4ccccc4cc3c2)cc1N1CCN(C)CC1`, the Inhibition in the assay on Plasmodium falciparum [1] is given as 86%; with Plasmodium falciparum [2], 29%; with HepG2, 38%.
With `O=C(Nc1ccc(F)c(Cl)c1)c1cc([N+](=O)[O-])cc2cn[nH]c12`, the Inhibition with Plasmodium falciparum [1] is 100%; in the assay on Plasmodium falciparum [2], 67%; in the assay on HepG2 it was 32%.
Turning to `O=C(Cc1ccccc1)NC(CCN1CCC(O)(c2cccc(C(F)(F)F)c2)CC1)c1ccc(Cl)c(Cl)c1` (centres undefined), the Inhibition in the assay on Plasmodium falciparum [1] stood at 96%; in the assay on Plasmodium falciparum [2] it was 32%; with HepG2, 25%.
On to `O=[N+]([O-])c1ccc(N/C(=N\c2ccccc2Br)NCCOc2ccccc2)c(O)c1`, for which the Inhibition in the assay on Plasmodium falciparum [1] was 88%; with Plasmodium falciparum [2], 70%; in the assay with HepG2, 6%.
For the molecule `COc1ccc(C(C)Nc2nc(N)c3cc(OC)c(OC)cc3n2)cc1.Cl` (centres undefined), the values for the Inhibition in the assay on Plasmodium falciparum [1], in the assay with Plasmodium falciparum [2] and in the assay with HepG2 were 100%, 28% and 23%, respectively.
In the case of `CC[C@H](C)CNC(=O)c1cncc(-c2ccc(CN3CCC(N4CCCC4)CC3)cc2)c1.O=C(O)C(F)(F)F`, the Inhibition is recorded as 100% in the assay on Plasmodium falciparum [1], 100% in the assay with Plasmodium falciparum [2] and 0% in the assay with HepG2.
In the case of `CN1CCc2cc(I)c(O)cc2C1Cc1ccccc1Cl.Cl` (centres undefined), the Inhibition in the assay with Plasmodium falciparum [1] was 98%; with Plasmodium falciparum [2], 96%; in the assay with HepG2, 0%.
`Cn1nc(-c2ccc(CNC3CCc4ccccc43)cc2)c2cnc(NCCCN3CCCC3)nc21` (centres undefined): the Inhibition stood at 92% with Plasmodium falciparum [1], 22% in the assay on Plasmodium falciparum [2] and 27% with HepG2.
`CCN(CC)C(=O)C1CCCN(c2cc(C)nc(Nc3ccc(Cl)cc3)n2)C1` (centres undefined): the values for the Inhibition with Plasmodium falciparum [1], with Plasmodium falciparum [2] and with HepG2 were 94%, 64% and 13%, respectively.
Consider `CCc1c(CCNCCCCCCNCCc2ccc(Br)cc2)ccc(OC)c1OC.Cl`, for which the Inhibition in the assay with Plasmodium falciparum [1] was determined as 99%; in the assay with Plasmodium falciparum [2], 14%; with HepG2 it was 100%.
For the molecule `CCN(CC)CCOc1ccc(C(O)(C#CC(O)(c2ccc(C)cc2)c2ccc(OCCN(CC)CC)cc2)c2ccc(C)cc2)cc1` (centres undefined), the Inhibition in the assay on Plasmodium falciparum [1] stood at 97%; in the assay on Plasmodium falciparum [2] it was 98%; in the assay with HepG2 it was 94%.
Taken in the same sequence, the figures for `COc1ccc(Nc2nc(NN=Cc3cc(Br)c(O)cc3O)nc(Nc3ccc([N+](=O)[O-])cc3)n2)cc1` were 97%, 23% and 30%.

The values above are taken from ChEMBL document CHEMBL1157539, “Thousands of chemical starting points for antimalarial lead identification” (Nature, 2010).
